Assay results: PubChem BioAssay
“And” between values parts separate entries of the source, which are not always exact repeats. Equal values may be shown once. The source made the active and inactive calls.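 The calls were made as follows, unless noted: active = compound raises insulin release from rat beta cells at 5 mM glucose, no numeric limit stated; inactive = the rest.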

Legend:
[1] = stimulators of nuclear beta-catenin in C2C12, primary screen, imaging, WNT3A-conditioned medium, mouse C2C12, NPC library (AID 1117326; in the data active = nuclear beta-catenin stimulation mostly above about 4.2%, no sharp cut-off; inactive = mostly below about 10%; also: reference of the scale not given here); conditions: stronger effect = higher value
[2] = stimulators of insulin release from INS-1E, primary screen, cell-based, 5 mM glucose, NPC library (AID 1117329); conditions: rat INS-1E insulin secretion, at 10 µM, stronger effect = higher value; also: reference of the scale not given here
[3] = growth inhibition of GSK3B-pretreated HCT116 cells – cell-based, CellTiter-Glo, 0.2 to 20 µM (AID 1117336;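 active = compounds lowering colon cancer cell viability after pretreatment blocking the GSK3B kinase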); conditions: HCT116 viability after GSK3B inhibitor, at 20 µM, stronger effect = higher value
[4] = inhibition of endothelial tube formation, primary screen, imaging, VEGF stimulated, CD31 staining, tube area, NPC library (AID 1117340;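 active = compound that reduces growth-factor-driven endothelial tube area in a mixed cell culture, no cutoff stated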); conditions: VEGF-stimulated ADSC/ECFC co-culture, at 10 µM, stronger effect = higher value
[5] = glucagon-like peptide 1 release enhancers, primary assay, NCI-H716 cell line, NPC library (AID 1117341;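 active = compound raises GLP1 secretion from the human gut endocrine cells, with no numeric limit stated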; also: reference of the scale not given here); conditions: NCI-H716 cells, at 10 µM, stronger effect = higher value
[6] = HCT116 colon cancer cell growth inhibition, primary screen, CellTiter-Glo luminescence, NPC library (AID 1117342;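 active = compounds that lower survival of HCT116 colon cancer cells in the luminescence readout, no numeric limit stated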); conditions: at 20 µM (top of the series)
[7] = CellTiter-Glo luminescent readout of SW480 viability loss, NPC library primary (AID 1117343;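 active = compounds that lower viability of the colon cancer cells in the luminescence readout, with no numeric limit stated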); conditions: CellTiter-Glo luminescence; at 20 µM (top of the series)
[8] = decreased DLD-1 cellular survival, CellTiter-Glo luminescent readout, NPC compound collection, primary HTS (AID 1117346;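 active = compounds that lower survival of DLD-1 colon cancer cells in the luminescence readout, no cutoff given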); conditions: DLD-1 viability, CellTiter-Glo luminescence; at 20 µM (top of the series)
[9] = sensitizers of A549 cells to miR-34 induction, primary screen, imaging, A549 dox-inducible miR-34, nuclei and caspase counts (AID 1347080;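 active = compounds whose cell count with miR-34 switched on is under 0.7 times the count with it off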); conditions: A549 miR-34 inducible, Hoechst nuclei count, 48 h
[10] = biological target: NAD(+) hydrolase SARM1 (Homo sapiens) (UniProt Q6SZW1); assay: SARM1 TIR NADase inhibitors, cell lysate, NAD-Glo luminescence (AID 1508614;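 active = compound whose remaining NAD level is above about 45 nM, limit read from the data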;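 also: higher remaining NAD means stronger inhibition of SARM1 NADase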); conditions: SAM-TIR HEK293T lysate NADase, at 1 µM, stronger effect = higher value
Sequence of NAD(+) hydrolase SARM1 (Homo sapiens) (Q6SZW1 whole entry, looked up): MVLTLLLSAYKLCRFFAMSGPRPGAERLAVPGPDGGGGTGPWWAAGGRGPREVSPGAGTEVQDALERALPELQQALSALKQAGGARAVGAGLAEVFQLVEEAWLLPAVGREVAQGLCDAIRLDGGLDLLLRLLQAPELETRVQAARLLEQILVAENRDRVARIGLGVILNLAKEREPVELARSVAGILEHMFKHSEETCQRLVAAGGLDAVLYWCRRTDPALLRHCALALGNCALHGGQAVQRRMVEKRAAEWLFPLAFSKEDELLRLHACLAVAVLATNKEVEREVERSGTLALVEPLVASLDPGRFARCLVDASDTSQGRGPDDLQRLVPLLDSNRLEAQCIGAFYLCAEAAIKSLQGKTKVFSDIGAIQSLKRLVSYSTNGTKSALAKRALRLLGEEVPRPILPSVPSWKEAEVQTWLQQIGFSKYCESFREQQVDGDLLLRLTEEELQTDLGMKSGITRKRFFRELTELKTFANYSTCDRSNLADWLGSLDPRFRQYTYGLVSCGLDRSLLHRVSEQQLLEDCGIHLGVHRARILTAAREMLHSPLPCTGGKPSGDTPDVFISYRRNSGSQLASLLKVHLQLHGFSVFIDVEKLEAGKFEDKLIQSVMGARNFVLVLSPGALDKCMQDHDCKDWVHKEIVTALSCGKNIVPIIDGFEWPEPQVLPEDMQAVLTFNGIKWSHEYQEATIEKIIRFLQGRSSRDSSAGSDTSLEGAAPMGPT

[11] = hESC survival regulators, cell-based (AID 493140; call rule not given here;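 also: cells exposed to compounds for four days before counting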); conditions: human embryonic stem cell survival screen; stronger effect = higher value
[12] = liver-stage malaria parasite growth inhibition, primary screen, cell-based, HepG2, luciferase luminescence, HepG2 viability (AID 624349; in the data active = parasite load remaining mostly below about 12%, no sharp cut-off; inactive = mostly above about 10%;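 also: 100% = mean of DMSO negative control wells on the same plate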); conditions: P. berghei liver stage in HepG2, luciferase luminescence, concentration not given here; parasite load remaining: stronger effect = lower value; viability: measured here: HepG2 viability without parasites
[13] = survival rescue of mitochondrial mutant cells in low glucose, primary screen, MELAS cybrids, Rieske KO mouse fibroblasts, CellTiter-Glo (AID 1508586;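 active = mean z-score across replicates of 1.96 or higher in either the MELAS or the Rieske mutant cell line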;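 also: z relative to plate mean and SD of compound and empty wells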)
[14] = measured here: relative caspase fold change +Dox/-Dox
[15] = measured here: total cells with miR-34 induction, stronger effect = lower value
[16] = measured here: total cells without miR-34 induction
[17] = MELAS cybrid survival, CellTiter-Glo 48 h, stronger effect = higher value
[18] = Rieske KO mouse fibroblast survival, CellTiter-Glo 72 h
[19] = stronger effect = lower value, cell number ratio, induced over uninduced

SMILES | nuclear beta-catenin stimulation ([1]; at 10 µM) | nuclear beta-catenin stimulation ([1]; stimulation, at 2 µM) [%] | insulin secretion stimulation [2] | viability decrease [3] | tube area decrease [4] | GLP1 secretion stimulation [5] | inhibition of viability [6] | viability decrease (inhibition) [7] | viability decrease (inhibition) [8] | fold change ([9]; stronger effect = lower value) | fold change [9, 14] | cell count [9, 15] | cell count [9, 16] | remaining NAD [10] | survival [11] | parasite load remaining [12] | viability [12] | z-score [13, 17] | z-score [13, 18] | fold change [9, 19]
NCc1cccnc1 | 0.8% (inactive) | 1.2 | -1.3% (inactive) | 16.9% (inactive) | -11.1% (inactive) | 0% (inactive) | -22.4% (active) | 1.8% (inactive) | -13.1% (inactive) | 0.867 (inactive) | 0.915 | 7820 | 9010 | 10 nM (inactive) | – | – | – | – | – | –
O=C(NCNC(=O)NC1C(=O)NC(=O)N1CO)NC1C(=O)NC(=O)N1CO (configuration not stated) | -1.7% (inactive) | 0.2 | 1.2% (inactive) | -3.4% (inactive) | -8.4% (inactive) | -0.8% (inactive) | -1.8% (inactive) | 3.1% (inactive) | 8.4% (inactive) | 0.914 (inactive) | 0.72 | 9340 | 10200 | – | 33.2 (inactive) | 92.1% (inactive) | 79.2% | 0.818 (inactive) | 0.0717 | –
CC=CC1C(C(=O)OCc2c(F)c(F)c(COC)c(F)c2F)C1(C)C (configuration not stated) | 2.1% (inactive) | -0.3 | 0.95% (inactive) | – | – | -3.8% (inactive) | – | – | – | – | – | – | – | – | – | – | – | – | – | –
O=C(CCCN1CCC(n2c(=O)[nH]c3ccccc32)CC1)c1ccc(F)cc1 | 4.7% (inactive) | 3 | 0.7% (inactive) | -40.8% (inactive) | 8% (inactive) | 2.9% (inactive) | 19.9% (inactive) | 29.4% (inactive) | 2.6% (inactive) | 0.825 (inactive) | 1.64 | 7580 | 9190 | – | 11.5 (inactive) | -5.69% (inactive) and 52.9% (inactive) | 105% and 74.8% | 0.0917 (inactive) | -0.147 | –
CC[N+]1(CCOC(=O)C(O)(c2ccccc2)c2ccccc2)CCCCC1 | -0.3% (inactive) | 0.7 | -0.8% (inactive) | – | 23.5% (inactive) | 0.5% (inactive) | – | – | – | – | – | – | – | – | – | – | – | – | – | –
CCCCCCCCCCCC[N+](C)(C)CCOc1ccccc1 | 20.4% (inactive) | 0.6 | 5.9% (inactive) | 110% (active) | 111% (active) | 67% (active) | 112% (active) | 134% (active) | 101% (active) | – | 0.958 | 6790 | 6870 | – | – | – | – | -0.488 (inactive) | -0.197 | 0.988 (inactive)
COP(=S)(OC)Oc1cc(Cl)c(Cl)cc1Cl | 2.5% (inactive) | -0.1 | 2.1% (inactive) | -23.4% (inactive) | -3.6% (inactive) | 3.7% (inactive) | 9.4% (inactive) | 32% (inactive) | 15.4% (inactive) | – | 3.75 | 12000 | 13300 | – | – | 48.6% (inactive) | 108% | – | – | 0.898 (inactive)
O=C1OC2(c3cc(Br)c(O)cc3Oc3c2cc(Br)c(O)[c]3[Hg])c2ccccc21 (configuration not stated) | 57.5% (active) | 3.4 | 7.2% (inactive) | 77.7% (active) | -234% (inactive) | -1.4% (inactive) | 52.1% (active) | 11.7% (inactive) | 38.2% (inactive) | – | 1.08 | 9490 | 10700 | – | – | 65.8% (inactive) | 84.8% | -0.831 (inactive) | 0.0245 | 0.885 (inactive)
NCCC[C@H](N)C(=O)O | 1.2% (inactive) | 1.6 | -2.2% (inactive) | -5.15% (inactive) | -2.1% (inactive) | 1.4% (inactive) | -35.4% (inactive) | 98.1% (active) | 0.35% (inactive) | – | – | – | – | 10 nM (inactive) | – | – | – | – | – | –
C[C@]12CC[C@@H]3c4ccc(OC(=O)N(CCCl)CCCl)cc4CC[C@H]3[C@@H]1CC[C@@H]2O | -1.2% (inactive) | 0.4 | -0.9% (inactive) | 18.1% (inactive) | 2.8% (inactive) | 2.6% (inactive) | -23.1% (inactive) | 56.7% (active) | 23.4% (inactive) | – | – | – | – | 10 nM (inactive) | – | – | – | -1.9 (inactive) | 0.249 | –
CC(C)(O)C(Cl)(Cl)Cl | -0.2% (inactive) | 0.8 | -2.2% (inactive) | -5.6% (inactive) | 1.4% (inactive) | 1.1% (inactive) | 4.4% (inactive) | 14% (inactive) | 6.7% (inactive) | 0.973 (inactive) | 0.817 | 7820 | 8030 | 10 nM (inactive) | – | – | – | – | – | –
